Compound activity as filed in PubChem BioAssay.
KB-3-1 cytotox: KB-3-1 parental cell cytotoxicity. KB-3-1 viability, CellTiter-Glo ATP luminescence, 72 h. Potency, µM (highest dose often 46.1 µM), usual class: cytotoxic. 1.4% of 400,000 active. AID 1347075; note: nearly all actives have a fitted effect of over 60% in size
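Using CellTiter-Glo luminescence, growth of non-resistant KB-3-1 adenocarcinoma cells is assessed 72 h after pin-tool compound addition at 37 °C. Normalized responses across the concentration series yield fitted curves.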
SW480 rerep: induces DNA re-replication in SW480 colon adenocarcinoma cells; SW480 DNA re-replication, Hoechst DNA content imaging, 48 h; Potency, µM (doses to about 46.1 µM), actives largely listed as activators; 1.8% of 340,000 active; AID 624297; note: nearly all actives have a fitted effect of over 55% in size
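Compounds, transferred as 23 nL by pin tool, were incubated with cells for 48 hr; DNA content per nucleus was then quantified by Hoechst staining and fluorescence plate imaging.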
KB-V1 MDR tox: KB-V1 MDR subline cytotoxicity; KB-V1 MDR cells viability, CellTiter-Glo, 72 h; Potency, µM (highest dose often 46.1 µM), hits mostly cytotoxic; AID 1347076; 3.4% of 400,000 active; note: nearly all actives have a fitted effect of over 60% in size
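Following 72 h at 37 degrees C with compound, KB-V1 cell viability was read by CellTiter-Glo luminescence, medium being phenol-red-free DMEM plus 10% FBS; concentration-response parameters came from normalized, curve-fitted qHTS data.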
ALOX12 inh: inhibitors of human 12S-lipoxygenase ALOX12 | P18054 | purified 12hLO, xylenol orange hydroperoxide absorbance | Potency, µM (doses to about 108 µM), usual class: inhibitors | 1.1% of 580,000 active | AID 1671190
Target sequence (P18054 whole entry, looked up): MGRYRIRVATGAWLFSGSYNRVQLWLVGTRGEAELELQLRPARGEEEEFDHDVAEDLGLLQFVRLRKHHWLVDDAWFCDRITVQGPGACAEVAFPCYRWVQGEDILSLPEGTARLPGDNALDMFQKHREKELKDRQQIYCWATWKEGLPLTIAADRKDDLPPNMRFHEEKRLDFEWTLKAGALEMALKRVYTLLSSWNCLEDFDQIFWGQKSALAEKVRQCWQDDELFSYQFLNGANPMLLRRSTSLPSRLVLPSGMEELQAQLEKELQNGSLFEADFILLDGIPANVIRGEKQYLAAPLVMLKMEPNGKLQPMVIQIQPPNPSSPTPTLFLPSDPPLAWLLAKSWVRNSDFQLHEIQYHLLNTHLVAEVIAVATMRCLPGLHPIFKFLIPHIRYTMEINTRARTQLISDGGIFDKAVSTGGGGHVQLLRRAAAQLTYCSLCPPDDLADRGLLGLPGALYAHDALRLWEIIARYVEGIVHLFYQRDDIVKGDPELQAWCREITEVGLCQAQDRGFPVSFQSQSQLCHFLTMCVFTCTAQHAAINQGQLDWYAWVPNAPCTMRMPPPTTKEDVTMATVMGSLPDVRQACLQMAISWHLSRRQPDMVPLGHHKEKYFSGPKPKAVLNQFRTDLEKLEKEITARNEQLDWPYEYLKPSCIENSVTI
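Hydroperoxide product was detected by ferrous iron/xylenol orange as the 573 to 405 nm absorbance ratio. Arachidonic acid at 40 uM (final) was turned over for 30 min at room temperature by 150 nM human 12hLO, pH 7.0 Hepes buffer, after 15 min compound preincubation.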
PINK1 expr mod: changes PINK1 expression | 0.2% of 410,000 active | Potency, µM (series often up to 76.6 µM), most hits filed as activators | PINK1 immunofluorescence, high-content cytometry, 24 h; active = well fitted activation curve with a large enough effect; inconclusive = small, poorly fitted or top-dose-only effect; cell line not stated here; note: nearly all actives have a fitted effect of over 65% in size
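A stable cell line was treated with compounds at 5 concentrations for 24 hours, with CCCP as control. PINK1 levels and mitochondrial localization were measured by immunofluorescence with mitochondrial, cell and nuclear markers after fixation, read by laser-scanning cytometry.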
MCF10A rereplic: inducers of DNA re-replication in MCF 10A breast cells; MCF 10A DNA re-replication, Hoechst nuclear intensity, 48 h; Potency, µM (top dose mostly 46.1 µM), usual class: activators; 2.9% of 350,000 active; AID 624296; note: nearly all actives have a fitted effect of over 50% in size
Of the large screens only hits and unclear results are named; the others gave an inactive call; ! = repeats disagree. Rows were chosen to be rich in hits. Some 5.8% of all compounds tested hit in one or more screens of this group. Unless noted, calls come from the whole dose curve; as a rule, active = well fitted curve in the direction sought with a large enough effect; inconclusive = small, poorly fitted or top-dose-only effect, or another doubt; inactive = no such curve, though single readings can be large; an effect the other way counts as inactive or inconclusive.

O=C(COC(=O)c1ccc(NS(=O)(=O)c2cccs2)cc1O)Nc1nc2ccccc2s1	KB-3-1 cytotox inconclusive
CC(C)Cn1cnc2c1c(=O)n(CC(=O)Nc1ccc(C#N)cc1)c(=O)n2Cc1ccccc1	none (no result: KB-3-1 cytotox, SW480 rerep, KB-V1 MDR tox, PINK1 expr mod, MCF10A rereplic)
Cc1ccccc1Cn1cc(NC(=O)c2cc(C(C)C)on2)cn1	none (no result: KB-3-1 cytotox, SW480 rerep, KB-V1 MDR tox, PINK1 expr mod, MCF10A rereplic)
COc1ccc(Cl)cc1-c1ccc2c(c1)C(=O)N1C[C@@H](NS(=O)(=O)c3ccc(F)cc3)C[C@H]1C(=O)N2	none (no result: KB-3-1 cytotox, SW480 rerep, KB-V1 MDR tox, PINK1 expr mod, MCF10A rereplic)
CCC1(c2ccc(F)cc2)NC(=O)N(CC(=O)Nc2ccc(N3CCCCC3)cc2)C1=O (stereo unspecified)	KB-V1 MDR tox 23.1µM
O=C1Nc2ccccc2CC12CCN(Cc1cccc3ccccc13)C2 (stereo unspecified)	ALOX12 inh 100µM (no result: KB-3-1 cytotox, SW480 rerep, KB-V1 MDR tox, PINK1 expr mod, MCF10A rereplic)
O=C(NC(Cc1c[nH]c2ccccc12)C(=O)Nc1ccc(OC(F)(F)F)cc1)c1cccs1 (stereo unspecified)	KB-3-1 cytotox 12µM, SW480 rerep inconclusive, KB-V1 MDR tox inconclusive, MCF10A rereplic inconclusive
O=C(Nc1ccc(S(=O)(=O)NC2=NCCCCC2)cc1)c1ccccc1Cl	none
CCOC(=O)c1ccc(NC(=O)CN2C(=O)NC3(CCCCCCC3)C2=O)cc1	KB-3-1 cytotox 7.31µM, SW480 rerep inconclusive, MCF10A rereplic inconclusive
O=c1oc2cc(O)ccc2cc1-c1nnc(Nc2cccc(Cl)c2)s1	none (no result: KB-3-1 cytotox, SW480 rerep, KB-V1 MDR tox, PINK1 expr mod, MCF10A rereplic)
CSCCC(NC(=O)COc1ccccc1)C(=O)NC1CCC(C)CC1 (stereo unspecified)	KB-V1 MDR tox 8.2µM
Cc1cc2nn(-c3ccc(Cl)cc3)nc2cc1N	SW480 rerep 23µM, ALOX12 inh 7.1µM, MCF10A rereplic 21µM
Cc1ccccc1C(=O)NCCN1CCOCC1	KB-V1 MDR tox inconclusive, MCF10A rereplic 0.58µM
C/C(CC(=O)Nc1ccc(Cl)c(C(F)(F)F)c1)=N\NC(=O)c1ccccc1O	KB-3-1 cytotox inconclusive, KB-V1 MDR tox 18.4µM, MCF10A rereplic inconclusive
CC(=O)Oc1ccc(Cn2c(C)c(C(=O)NCc3cccc(C(F)(F)F)c3)sc2=O)cc1	KB-3-1 cytotox 23.1µM, KB-V1 MDR tox 14.6µM (no result: SW480 rerep, MCF10A rereplic)
CN1C(=O)C(Cc2nc3ccccc3c(=O)n2CCCO)c2ccccc21 (stereo unspecified)	none (no result: KB-3-1 cytotox, SW480 rerep, KB-V1 MDR tox, PINK1 expr mod, MCF10A rereplic)
CCOc1ccc(-n2nc3ccc(N)cc3n2)cc1	SW480 rerep inconclusive, MCF10A rereplic 18µM
O=C(N/N=C/c1cc(Cl)cc([N+](=O)[O-])c1O)c1ccc2c(c1)OCO2	KB-3-1 cytotox inconclusive, SW480 rerep 18µM, MCF10A rereplic inconclusive
O=C1NC(c2ccccn2)Nc2sc3c(c21)CCC3 (stereo unspecified)	MCF10A rereplic 16µM
CN(C)Cc1cccc(-c2cc3c(ccn3Cc3ccncc3)c(N3CCOCC3)n2)c1	none (no result: KB-3-1 cytotox, SW480 rerep, KB-V1 MDR tox, PINK1 expr mod, MCF10A rereplic)
O=C1CCCc2[nH]c3cccc(/C(=C/c4ccccc4)c4ccccc4)c3c21	KB-V1 MDR tox inconclusive, MCF10A rereplic inconclusive
CCCCCCCCC/C(=N\O)c1ccccn1	KB-3-1 cytotox inconclusive, SW480 rerep inconclusive, MCF10A rereplic 15µM
COc1cccc(N2CC(C(=O)N3CCC(C(=O)NCc4cccc(F)c4)C3)NC2=O)c1 (stereo unspecified)	none (no result: KB-3-1 cytotox, SW480 rerep, KB-V1 MDR tox, PINK1 expr mod, MCF10A rereplic)
O=C(CC1Sc2ccccc2NC1=O)Nc1ccccc1[N+](=O)[O-] (stereo unspecified)	KB-V1 MDR tox 16µM
N#Cc1nc(-c2ccccc2F)oc1NCCN1CCOCC1	none
Cc1ccc(-c2csc(NC(=O)Cn3cnc4c3c(=O)n(C)c(=O)n4C)n2)cc1C	MCF10A rereplic 20.6µM
C/C(=N\NC(N)=S)C(=O)O	none (no result: KB-3-1 cytotox, SW480 rerep, KB-V1 MDR tox, PINK1 expr mod, MCF10A rereplic)
O=C(c1cccs1)N1N=C(c2ccc(O)cc2)CC1c1ccccc1 (stereo unspecified)	ALOX12 inh inconclusive, MCF10A rereplic inconclusive
O=C(N/N=C/c1cc(Br)cc(Cl)c1O)c1ccc2c(c1)OCO2	KB-3-1 cytotox inconclusive, KB-V1 MDR tox inconclusive, ALOX12 inh 22µM, MCF10A rereplic inconclusive
Cc1ccc(N2C(=O)[C@@H]3[C@H](C2=O)[C@H]2C=CC=NN2[C@@H]3C(=O)Nc2ccc(Cl)cc2)cc1	ALOX12 inh 10µM
COc1ccc(-c2cc(C(=O)OCC(=O)N3CCOCC3)c3ccccc3n2)cc1	KB-V1 MDR tox inconclusive, MCF10A rereplic 16µM
COc1ccc(CCNc2cc(C)nc3c(-c4ccccc4)cnn23)cc1OC	MCF10A rereplic inconclusive
Cc1c(C(=O)NCc2coc(-c3cccs3)n2)cccc1[N+](=O)[O-]	none (no result: KB-3-1 cytotox, SW480 rerep, KB-V1 MDR tox, PINK1 expr mod, MCF10A rereplic)
C=C(Br)CNCCCC	none (no result: KB-3-1 cytotox, SW480 rerep, KB-V1 MDR tox, PINK1 expr mod, MCF10A rereplic)
CCCCNC(=S)NC1CCCC1	none
S=C(NCc1ccccc1)Nc1ccc(Sc2ccc(Br)cc2)cc1	ALOX12 inh 28µM (no result: KB-3-1 cytotox, SW480 rerep, KB-V1 MDR tox, PINK1 expr mod, MCF10A rereplic)
